# Experimental data from PubChem BioAssay (Tox21).
# Unmarked numbers belong to inactive results. Records with an inconclusive call do not appear. Entries that show only a call come without a potency. Active and inactive are the calls of the source. Unless noted, calls follow the shape of the dose curve; as a rule, active = well fitted curve in the direction sought with a large enough effect in the repeat runs; inconclusive = weak or mixed curves; inactive = no such curve, though single readings can be large; an effect the other way counts as inactive or inconclusive.
# What was measured:
# [1] = qHTS assay to test for compound auto fluorescence at 535 nm (green) in HEK293 cells (AID 720680)
# [2] = qHTS assay to test for compound auto fluorescence at 460 nm (blue) in HEK293 cell free culture (AID 720681)
# Summary of the method: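 Test compounds were pinned into cell-free culture medium (DMEM with 10% FBS) and fluorescence was read directly at Ex/Em 405/460 nm. Signals were expressed as fluorescence equivalents of triamterene, with DMSO vehicle as control.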
# [3] = qHTS assay to test for compound auto fluorescence at 535 nm (green) in HEK293 cell free culture (AID 720682)
# Summary of the method: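 Fluorescein serves as the green reference fluorophore; each compound's intrinsic emission at 535 nm (excitation 485 nm) is reported as an equivalent amount of that dye, measured in serum-containing DMEM without cells.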
# [4] = qHTS assay to test for compound auto fluorescence at 590 nm (red) in HEK293 cell free culture (AID 720683)
# Summary of the method: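 Tox21 10K library compounds were pinned into cell-free DMEM with 10% FBS and fluorescence was read at excitation 540 nm. Activity is expressed as Rose Bengal sodium equivalency.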
# [5] = qHTS assay to test for compound auto fluorescence at 590 nm (red) in HepG2 cell free culture (AID 720684)
# Summary of the method: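 Readout: intrinsic compound fluorescence at 590 nm emission after 540 nm excitation, scaled to Rose Bengal sodium. Matrix was cell-free MEM with 10% FBS; DMSO vehicle wells served as control.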
# [6] = qHTS assay to test for compound auto fluorescence at 460 nm (blue) in HepG2 cell free culture (AID 720685)
# Summary of the method: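 Cell-free plates of MEM plus 10% FBS received 23 nL compound or DMSO vehicle; blue-channel (405/460 nm) intensity scored against triamterene as reference fluorophore.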
# [7] = qHTS assay to test for compound auto fluorescence at 460 nm (blue) in HepG2 cells (AID 720687)
# Summary of the method: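 Cells (2,000/well in MEM with 10% FBS) attached overnight at 37 C, then were exposed to compound or DMSO for 1 hr at 37 C, 5% CO2. Fluorescence read at Ex/Em 405/460 nm, expressed as triamterene-equivalent signal.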
# [8] = biological target: Glucocorticoid receptor (Homo sapiens) (UniProt P04150); assay: qHTS assay to identify small molecule agonists of the glucocorticoid receptor (GR) signaling pathway (AID 720691; active = well fitted activation curve with a large enough effect in the signal ratio in the repeat runs, not every such curve was filed as active; the % refers to the signal ratio; also: potency is read from the fitted curve at half-maximal effect)
# Summary of the method: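 Measures GR pathway activation through a GRE-beta-lactamase reporter stably integrated in HeLa cells, with 18 h compound treatment at 37 C and fluorescence detection using a FRET substrate.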
# [9] = qHTS assay to identify small molecule antagonists of the glucocorticoid receptor (GR) signaling pathway - cell viability counter screen (AID 720693); also: nearly all actives have a fitted effect of over 55% in size; also: potency is read from the fitted curve at half-maximal effect
# [10] = qHTS assay to identify small molecule antagonists of the androgen receptor (AR) signaling pathway - cell viability counter screen (AID 743033; also: nearly all actives have a fitted effect of over 45% in size)
# [11] = qHTS assay to identify small molecule antagonists of the androgen receptor (AR) signaling pathway using the MDA cell line - cell viability counter screen (AID 743041; also: nearly all actives have a fitted effect of over 45% in size)
# Summary of the method: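 qHTS viability read-out; MDA-kb2 AR-luc; R1881-stimulated; 16 h exposure at 37C, 0% CO2; CellTiter-Fluor, 30 min; fluorescence intensity.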
# [12] = qHTS assay for identifying genotoxic compounds that show differential cytotoxicity against isogenic chicken DT40 cell lines with known DNA damage response pathways - Rad54/Ku70 mutant cell line (AID 743015); also: nearly all actives have a fitted effect of over 60% in size; also: potency is read from the fitted curve at half-maximal effect
# [13] = biological target: Androgen receptor (Homo sapiens) (UniProt P10275); assay: qHTS assay to identify small molecule agonists of the androgen receptor (AR) signaling pathway using the MDA cell line (AID 743040; also: nearly all actives have a fitted effect of over 20% in size)
# Summary of the method: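 Agonist activity is measured as luciferase luminescence in human MDA-kb2 cells whose MMTV reporter responds to both AR and GR. Compounds in DMSO incubate 16 h at 37C, 0% CO2, and ONE-Glo is read after 30 min.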
# [14] = biological target: Androgen receptor (Homo sapiens) (UniProt P10275); assay: qHTS assay to identify small molecule antagonists of the androgen receptor (AR) signaling pathway using the MDA cell line (AID 743042; also: nearly all actives have a fitted effect of over 55% in size)
# Summary of the method: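 MDA-kb2 cells (human breast carcinoma, stably carrying an MMTV-luciferase reporter responsive to AR and GR) were plated at 3,000 cells/well and preincubated 5 hr at 37C, then given compound plus R1881 agonist for 16 h. ONE-Glo luminescence was read.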
# [15] = qHTS assay for identifying genotoxic compounds that show differential cytotoxicity against isogenic chicken DT40 cell lines with known DNA damage response pathways - wild type cell line (AID 743012); also: nearly all actives have a fitted effect of over 60% in size; also: potency is read from the fitted curve at half-maximal effect
# Summary of the method: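 Endpoint: CellTiter-Glo luminescence, 30 min RT. Cells: wild type DT40, 300/well. Exposure: compounds in DMSO, 40 h, 37 C/5% CO2, after ~0.5 h pre-incubation.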
# [16] = qHTS assay for identifying genotoxic compounds that show differential cytotoxicity against isogenic chicken DT40 cell lines with known DNA damage response pathways - Rev3 mutant cell line (AID 743014); also: nearly all actives have a fitted effect of over 55% in size; also: potency is read from the fitted curve at half-maximal effect
# [17] = biological target: Androgen receptor (Homo sapiens) (UniProt P10275); assay: qHTS assay to identify small molecule agonists of the androgen receptor (AR) signaling pathway (AID 743036; active = well fitted activation curve with a large enough effect in the signal ratio in the repeat runs, with a control signal flat, not every such curve was filed as active; the % refers to the signal ratio)
# Summary of the method: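 Fluorescence from a beta-lactamase FRET substrate served as read-out in AR-UAS-bla GripTite HEK293 cells. Cells were treated with DMSO-dissolved compounds for 16 h at 37C, then with LiveBLAzer B/G substrate for 2 h at room temperature.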
# [18] = qHTS assay to test for compound auto fluorescence at 535 nm (green) in HepG2 cell free culture (AID 720686)
# [19] = biological target: Glucocorticoid receptor (Homo sapiens) (UniProt P04150); assay: qHTS assay to identify small molecule antagonists of the glucocorticoid receptor (GR) signaling pathway (AID 720692; active = well fitted inhibition curve with a large enough effect in the signal ratio in the repeat runs, not every such curve was filed as active; the % refers to the signal ratio; also: potency is read from the fitted curve at half-maximal effect)
# Summary of the method: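 Tox21 10K library screened in concentration-response for blockade of dexamethasone (5 nM final)-induced GRE-bla reporter activity in HeLa cells; 18 h treatment, fluorescence read.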
# [20] = biological target: Androgen receptor (Homo sapiens) (UniProt P10275); assay: qHTS assay to identify small molecule antagonists of the androgen receptor (AR) signaling pathway (AID 743035; active = well fitted inhibition curve with a large enough effect in the signal ratio in the repeat runs, not every such curve was filed as active; the % refers to the signal ratio; also: potency is read from the fitted curve at half-maximal effect)
# Summary of the method: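 R1881 agonist challenge of a HEK293 UAS-beta-lactamase AR reporter line in the presence of compound (16 h, 37C); signal taken as FRET fluorescence after 2 h with LiveBLAzer B/G substrate at room temperature.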
# Chain of Androgen receptor (Homo sapiens) (P10275 whole entry, looked up): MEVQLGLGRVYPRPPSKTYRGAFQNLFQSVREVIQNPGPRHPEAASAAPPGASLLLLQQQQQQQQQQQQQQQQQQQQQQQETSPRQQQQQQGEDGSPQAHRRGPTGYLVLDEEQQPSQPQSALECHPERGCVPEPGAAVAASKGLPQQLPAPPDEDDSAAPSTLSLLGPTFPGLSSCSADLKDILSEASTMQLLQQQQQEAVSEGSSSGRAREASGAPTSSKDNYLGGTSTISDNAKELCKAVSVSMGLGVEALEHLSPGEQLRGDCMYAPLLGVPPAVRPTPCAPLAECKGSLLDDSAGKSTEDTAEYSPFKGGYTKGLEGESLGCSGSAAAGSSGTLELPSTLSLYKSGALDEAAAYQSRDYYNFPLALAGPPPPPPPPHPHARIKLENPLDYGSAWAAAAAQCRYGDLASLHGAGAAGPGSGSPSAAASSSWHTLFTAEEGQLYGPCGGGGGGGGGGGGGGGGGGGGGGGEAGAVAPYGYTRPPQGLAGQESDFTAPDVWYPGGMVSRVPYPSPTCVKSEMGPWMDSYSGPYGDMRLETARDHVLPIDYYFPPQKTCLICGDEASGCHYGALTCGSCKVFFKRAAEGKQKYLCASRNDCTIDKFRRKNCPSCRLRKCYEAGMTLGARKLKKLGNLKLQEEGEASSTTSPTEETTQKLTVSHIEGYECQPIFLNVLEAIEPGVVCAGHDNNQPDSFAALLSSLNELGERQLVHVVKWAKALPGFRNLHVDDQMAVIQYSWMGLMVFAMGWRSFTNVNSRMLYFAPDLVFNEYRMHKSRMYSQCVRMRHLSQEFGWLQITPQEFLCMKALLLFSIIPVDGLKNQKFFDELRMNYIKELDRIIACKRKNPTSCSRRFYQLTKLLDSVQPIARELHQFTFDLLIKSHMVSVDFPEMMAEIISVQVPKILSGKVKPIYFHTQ
# Chain of Glucocorticoid receptor (Homo sapiens) (P04150 whole entry, looked up): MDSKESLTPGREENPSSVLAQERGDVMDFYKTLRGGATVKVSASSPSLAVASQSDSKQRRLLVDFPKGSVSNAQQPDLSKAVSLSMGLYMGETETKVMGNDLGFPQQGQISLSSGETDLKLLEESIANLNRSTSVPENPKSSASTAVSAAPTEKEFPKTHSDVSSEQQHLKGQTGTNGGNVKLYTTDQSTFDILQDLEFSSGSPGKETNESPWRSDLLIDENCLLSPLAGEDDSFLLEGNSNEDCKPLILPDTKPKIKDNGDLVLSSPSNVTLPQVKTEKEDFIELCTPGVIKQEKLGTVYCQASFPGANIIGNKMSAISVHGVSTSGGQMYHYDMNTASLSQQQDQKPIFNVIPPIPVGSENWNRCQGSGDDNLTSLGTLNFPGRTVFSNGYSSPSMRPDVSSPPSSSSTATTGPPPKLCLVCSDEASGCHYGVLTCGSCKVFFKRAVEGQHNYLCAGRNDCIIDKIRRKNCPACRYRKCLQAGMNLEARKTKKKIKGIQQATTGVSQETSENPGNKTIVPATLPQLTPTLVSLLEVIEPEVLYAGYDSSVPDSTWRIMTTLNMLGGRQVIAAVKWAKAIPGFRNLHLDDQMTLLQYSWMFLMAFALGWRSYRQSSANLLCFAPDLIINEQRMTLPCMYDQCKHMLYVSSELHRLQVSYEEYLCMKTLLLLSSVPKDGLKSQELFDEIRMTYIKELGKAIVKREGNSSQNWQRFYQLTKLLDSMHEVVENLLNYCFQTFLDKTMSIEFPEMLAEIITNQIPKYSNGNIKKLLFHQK
structure (smiles),measurement,setting,value
CC(Cc1ccccc1)(NC(=O)CN)c1ccccc1 (stereo unspecified),outcome,[1],inactive
same,Potency,[2],inactive
same,outcome,[3],inactive
same,outcome,[4],inactive
same,outcome,[5],inactive
same,outcome,[6],inactive
same,outcome,[7],inactive
same,Potency,[8],inactive
same,Potency,[9],inactive
same,Potency,[10],inactive
same,Potency,[11],inactive
O=c1[nH][nH]c2ccccc12,outcome,[1],inactive
same,Potency,[2],inactive
same,outcome,[3],inactive
same,outcome,[4],inactive
same,outcome,[5],inactive
same,outcome,[6],inactive
same,outcome,[7],inactive
same,Potency,[8],inactive
same,Potency,[9],inactive
same,Potency,[12],inactive
same,Potency,[10],inactive
same,outcome,[13],inactive
same,Potency,[11],inactive
same,Potency,[14],inactive
COc1cccc([C@H](O)C2CCN(CCc3ccc(F)cc3)CC2)c1OC,outcome,[1],inactive
same,Potency,[2],inactive
same,outcome,[3],inactive
same,outcome,[4],inactive
same,outcome,[5],inactive
same,outcome,[6],inactive
same,outcome,[7],inactive
same,Potency,[8],inactive
same,Potency,[9],inactive
same,Potency,[15],27.3 µM (active)
same,Potency,[12],4.33 µM (active)
same,Potency,[10],inactive
same,Potency,[11],inactive
O=C(OC1C[C@H]2CC[C@@H](C1)[N+]21CCCC1)C(O)(c1ccccc1)c1ccccc1 (stereo partly specified),outcome,[1],inactive
same,Potency,[2],inactive
same,outcome,[3],inactive
same,outcome,[4],inactive
same,outcome,[5],inactive
same,outcome,[6],inactive
same,Potency,[9],inactive
same,Potency,[15],inactive
same,Potency,[16],inactive
same,Potency,[12],inactive
same,Potency,[10],inactive
same,outcome,[17],inactive
same,outcome,[13],inactive
same,Potency,[14],inactive
CCCCCCC/C=C/C=O,outcome,[1],inactive
same,Potency,[2],inactive
same,outcome,[3],inactive
same,outcome,[4],inactive
same,outcome,[5],inactive
same,outcome,[6],inactive
same,outcome,[7],inactive
same,Potency,[8],inactive
same,Potency,[9],inactive
same,Potency,[16],inactive
same,Potency,[12],43.3 µM (active)
same,Potency,[10],inactive
same,Potency,[11],inactive
CC1(COc2ccc(CC3SC(=O)NC3=O)cc2)CCCCC1 (stereo unspecified),outcome,[1],inactive
same,Potency,[2],inactive
same,outcome,[3],inactive
same,outcome,[4],inactive
same,outcome,[5],inactive
same,outcome,[6],inactive
same,outcome,[18],inactive
same,Potency,[9],23.9 µM (active)
same,Potency,[15],10.6 µM (active)
same,Potency,[16],23.7 µM (active)
same,Potency,[12],11.9 µM (active)
same,Potency,[10],inactive
CCOC(C)OCC,outcome,[1],inactive
same,Potency,[2],inactive
same,outcome,[3],inactive
same,outcome,[4],inactive
same,outcome,[5],inactive
same,outcome,[6],inactive
same,outcome,[7],inactive
same,Potency,[8],inactive
same,Potency,[19],inactive
same,Potency,[9],inactive
same,Potency,[15],inactive
same,Potency,[16],inactive
same,Potency,[12],inactive
same,Potency,[10],inactive
same,Potency,[11],inactive
Cc1nc2sccn2c(=O)c1CCN1CCC(=C(c2ccc(F)cc2)c2ccc(F)cc2)CC1,outcome,[1],inactive
same,Potency,[2],inactive
same,outcome,[3],inactive
same,outcome,[4],inactive
same,outcome,[5],inactive
same,outcome,[6],inactive
same,outcome,[7],inactive
same,Potency,[9],inactive
same,Potency,[15],7.5 µM (active)
same,Potency,[16],13.3 µM (active)
same,Potency,[12],13.3 µM (active)
same,Potency,[10],inactive
CC(=O)OCC(=O)[C@@]1(O)CC[C@H]2[C@@H]3CCC4=CC(=O)C=C[C@]4(C)[C@@]3(F)[C@@H](O)C[C@@]21C,"fluorescence, % of fluorescein",[1],-0.0592% [at 18.6 µM]
same,"fluorescence, % of fluorescent control",[2],-0.0825% [at 18.6 µM]
same,activity change,[3],0.114% [at 18.6 µM]
same,"fluorescence, % of fluorescent control",[4],0.0194% [at 18.6 µM]
same,"fluorescence, % of Rose Bengal",[5],-0.0287% [at 18.6 µM]
same,"fluorescence, % of fluorescent control",[6],0.0112% [at 18.6 µM]
same,Potency,[8],0.0129 µM (active)
same,Potency,[9],inactive
same,Potency,[15],inactive
same,Potency,[12],inactive
same,Potency,[10],inactive
same,Potency,[11],inactive
CC(=O)c1cccnc1,outcome,[1],inactive
same,Potency,[2],inactive
same,outcome,[3],inactive
same,outcome,[4],inactive
same,outcome,[5],inactive
same,outcome,[6],inactive
same,outcome,[7],inactive
same,Potency,[8],inactive
same,Potency,[19],inactive
same,Potency,[9],inactive
same,Potency,[15],inactive
same,Potency,[16],inactive
same,Potency,[12],inactive
same,Potency,[10],inactive
same,Potency,[11],inactive
CC(C)(C)c1ccc(CCC=O)cc1,outcome,[1],inactive
same,Potency,[2],inactive
same,outcome,[3],inactive
same,outcome,[4],inactive
same,outcome,[5],inactive
same,outcome,[6],inactive
same,outcome,[7],inactive
same,Potency,[8],inactive
same,Potency,[19],inactive
same,Potency,[9],inactive
same,Potency,[15],inactive
same,Potency,[16],inactive
same,Potency,[12],inactive
same,Potency,[10],inactive
same,Potency,[11],inactive
CCOc1cc(OCC)c(C(C)=O)cc1OCC,outcome,[1],inactive
same,Potency,[2],inactive
same,outcome,[3],inactive
same,outcome,[4],inactive
same,outcome,[5],inactive
same,outcome,[6],inactive
same,outcome,[7],inactive
same,Potency,[8],inactive
same,Potency,[9],inactive
same,Potency,[16],60 µM (active)
same,Potency,[10],inactive
same,Potency,[20],inactive
same,outcome,[17],inactive
same,outcome,[13],inactive
same,Potency,[14],inactive
O=C(Nc1ccccc1)c1cc([N+](=O)[O-])ccc1Cl,outcome,[1],inactive
same,Potency,[2],inactive
same,outcome,[3],inactive
same,outcome,[4],inactive
same,outcome,[5],inactive
same,outcome,[6],inactive
same,outcome,[7],inactive
same,Potency,[9],inactive
same,Potency,[15],68.6 µM (active)
same,Potency,[12],68.6 µM (active)
same,Potency,[10],inactive
same,Potency,[20],24.5 µM (active)
same,outcome,[17],inactive
same,outcome,[13],inactive
same,Potency,[11],inactive
same,Potency,[14],inactive
C/C(=C\C(C)CC(C)CC(C)C)C1CC(=O)OC1=O (stereo unspecified),outcome,[1],inactive
same,Potency,[2],inactive
same,outcome,[3],inactive
same,outcome,[4],inactive
same,outcome,[5],inactive
same,outcome,[6],inactive
same,outcome,[18],inactive
same,Potency,[8],inactive
same,Potency,[19],24.6 µM (active)
same,Potency,[9],inactive
same,Potency,[15],inactive
same,Potency,[16],inactive
same,Potency,[12],inactive
same,Potency,[10],inactive
same,Potency,[11],inactive
CC(C)(C)NCC(O)COc1ccc(NC(=O)NC2CCCCC2)cc1 (stereo unspecified),outcome,[1],inactive
same,Potency,[2],inactive
same,outcome,[3],inactive
same,outcome,[4],inactive
same,outcome,[5],inactive
same,outcome,[6],inactive
same,outcome,[7],inactive
same,Potency,[8],inactive
same,Potency,[19],inactive
same,Potency,[15],29.8 µM (active)
same,Potency,[12],26.6 µM (active)
same,Potency,[10],inactive
CCCCCCCCOCCCN,outcome,[1],inactive
same,Potency,[2],inactive
same,outcome,[3],inactive
same,outcome,[4],inactive
same,outcome,[5],inactive
same,outcome,[6],inactive
same,outcome,[7],inactive
same,Potency,[8],inactive
same,Potency,[9],inactive
same,Potency,[15],4.33 µM (active)
same,Potency,[16],6.86 µM (active)
same,Potency,[12],6.86 µM (active)
same,Potency,[10],inactive
same,Potency,[20],inactive
same,outcome,[13],inactive
same,Potency,[11],inactive
same,Potency,[14],inactive
